Reference: PubChem BioAssay (NCATS)
Results filed as inconclusive are left out. Unmarked numbers belong to inactive results. Calls of active or inactive are those of the source. Calls follow the shape of the dose curve; as a rule, active = well fitted cell-killing curve with a large enough effect; inconclusive = small, poorly fitted or top-dose-only effect, or effect the other way; inactive = no such curve, though single readings can be large or run the other way.

Assay: Quantitative High-Throughput drug screen in 47 multiple myeloma cell lines against the NCATS MIPE library collection: L363_DSMZ cell viability assay (AID 1918984); also: nearly all actives have a fitted effect of over 40% in size
Details: L363 myeloma viability, CellTiter-Glo ATP luminescence, 48 h; series mostly up to 45.8 µM; viability (% of control): at the top concentration
Summary of the method: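 Readout: median RLU from CellTiter-Glo after 5 min at room temperature. Preceding step was 48 h drug treatment of 500 cells/well at 37 °C, 5% CO2, with DMSO-only and media-only control wells.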
Potency is read from the fitted curve at half-maximal effect.

Row | Structure (SMILES) | viability (% of control) | Potency
1 | COc1ccc(-n2nc(C(N)=O)c3c2C(=O)N(c2ccc(N4CCCCC4=O)cc2)CC3)cc1 | 105% | –
2 | CNc1nccc(-c2cccnc2Oc2cc(C(=O)Nc3cccc(C(F)(F)F)c3)ccc2C)n1 | – | 14.8 µM (active)
3 | COc1cccc(-c2ccc(NC(=O)C3=C(C(=O)O)CCC3)c(F)c2)c1 | 92.1% | –
4 | CCCCCCCCCC(=O)N[C@@H](Cc1c[nH]c2ccccc12)C(=O)N[C@H](CC(N)=O)C(=O)N[C@@H](CC(=O)O)C(=O)N[C@@H]1C(=O)NCC(=O)N[C@@H](CCCN)C(=O)N[C@@H](CC(=O)O)C(=O)N[C@H](C)C(=O)N[C@@H](CC(=O)O)C(=O)NCC(=O)N[C@H](CO)C(=O)N[C@@H]([C@@H](C)CC(=O)O)C(=O)N[C@@H](CC(=O)c2ccccc2N)C(=O)O[C@@H]1C | 90.6% | –
5 | CC1(C)O[C@@H]2C[C@@H]3[C@H]4C[C@@H](F)C5=CC(=O)C=C[C@]5(C)[C@@]4(F)[C@@H](O)C[C@]3(C)[C@]2(C(=O)CO)O1 | – | 0.0372 µM (active)
6 | C[C@]12CC[C@H](O)CC1=CCC1C2CC[C@]2(C)C(n3cnc4ccccc43)=CCC12 (stereo not given in full) | 107% | –
7 | Nc1cccc(-c2cc3c(Oc4cccc(O)c4)ncnc3[nH]2)c1 | 125% | –
8 | NC(=O)c1c(OCc2c(F)cc(Br)cc2F)nsc1NC(=O)NCCCCN1CCCC1 | 132% | –
9 | CCN(CC)CCCCNc1ncc2cc(-c3cc(OC)cc(OC)c3)c(NC(=O)NC(C)(C)C)nc2n1 | – | 14.8 µM (active)
10 | CC(=O)OCCN1C(=O)c2c(C)nc3ccc(S(=O)(=O)N4CCOCC4)cc3c2C1=O | 113% | –
